In the library only some 2.5% were active in any assay of this set; here they are far more common.
p53ts 39C kill: p53ts cell cytotoxicity, nonpermissive temperature | H1299-p53A138V viability at 39C, ATP luminescence, 24 h | Potency, µM (series often up to 46.1 µM), most hits filed as cytotoxic | actives 1.5% (n = 130,000); also: nearly all actives have a fitted effect of over 55% in size
Caspase-1 inhib: blocks human caspase-1 allosterically or competitively. AID 900. P29466. Potency, µM (highest dose often 57.5 µM), usual class: inhibitors. Caspase-1 enzyme, Ac-WEHD-AFC fluorogenic rate. actives 0.03% (n = 75,000)
p53ts 32C kill: p53ts cell cytotoxicity, permissive temperature. H1299-p53A138V at 32C, ATP luminescence viability, 24 h. Potency, µM (series often up to 46.1 µM), most hits filed as cytotoxic. actives 0.93% (n = 130,000). AID 924; also: nearly all actives have a fitted effect of over 55% in size
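Viability by ATPlite luminescence after 24 h compound treatment (up to 46 uM) at the permissive 32C. Cells are H1299 carrying p53 A138V. Scale runs from DMSO basal to 100 uM tamoxifen as full kill; AC50 from Hill fits.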
Luciferase inh: inhibitors of firefly luciferase | P08659 | purified firefly luciferase, luminescence, 8 min | Potency, µM (doses to about 57.1 µM), hits mostly inhibitors | actives 2.2% (n = 72,000); also: nearly all actives have a fitted effect of over 40% in size
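Compounds were tested as concentration series (qHTS) against purified P. pyralis luciferase with luciferin and 10 uM ATP in 50 mM imidazole pH 7.2, 50 mM KCl, 7 mM MgCl2, 0.01% Tween 20, 0.05% BSA. Luminescence was read after 8 min at ambient temperature.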
Casp7 inh: caspase-7 (human) inhibition, allosteric or competitive | recombinant caspase-7, Ac-DEVD-AFC fluorescence rate | actives 0.02% (n = 75,000) | P55210 | Potency, µM (doses to about 57.5 µM), actives largely listed as inhibitors; active = well fitted inhibition curve with a large enough effect in the main read-out, with a control signal flat, not every such curve was filed as active; inconclusive = small, poorly fitted or top-dose-only effect, or a change in a side signal
IkB sig inh: inhibitors of IkB signaling in ABC-DLBCL cells. ABC-DLBCL IkBa-CBG/CBR dual luciferase ratio, 4 h; response scale: scaled: untreated 0%, proteasome inhibitor 100%. Potency, µM (highest dose often 57.1 µM). actives 0.04% (n = 110,000). AID 445; active = well fitted curve in the direction sought with a large enough effect in the signal ratio, not every such curve was filed as active; inconclusive = small, poorly fitted or top-dose-only effect, or a change in a side signal; the % refers to the signal ratio;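 also: the direction sought is a rising ratio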
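Luminescence ratio of IκBα-fused green versus native red beetle luciferase in OCI-Ly3 cells, 4 h post-doxycycline with compound; red signal alone, scaled from basal (0%) to zero light (-100%), flagged nonspecific or cytotoxic effects.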
A number is an active result; . = inactive; ? = inconclusive; / = no result given; ! = repeats disagree; [ ] = dose if it differs, or a comment. Unless noted, calls follow the shape of the dose curve; as a rule, active = well fitted curve in the direction sought with a large enough effect; inconclusive = small, poorly fitted or top-dose-only effect, or another doubt; inactive = no such curve, though single readings can be large; an effect the other way counts as inactive or inconclusive.

SMILES	p53ts 39C kill	Caspase-1 inhib	p53ts 32C kill	Luciferase inh	Casp7 inh	IkB sig inh
O=C(Cn1c(=O)n(Cc2ccc(F)cc2)c(=O)c2sc3ccccc3c21)NCc1ccccc1	.	/	.	/	/	.
COc1ccc(NC(=O)c2oc3ccc4c(c3c2C)C(=O)CC(C)(C)O4)cc1OC	4µM	/	10µM	/	/	?
Cn1nnc2cc(C(=O)Nc3cccnc3)ccc21	.	.	.	.	.	.
O=C1c2oc3ccc(Cl)cc3c(=O)c2C(c2cccnc2)N1Cc1ccco1 (configuration not stated)	?	.	?	13µM	.	.
C(=N\c1nc2ccccc2[nH]1)/c1cccs1	.	.	.	7.9µM	.	.
O=C(Nc1ccccc1N1CCCC1)c1ccco1	.	.	.	.	.	.
Cc1nc2cc(CO)ccc2s1	.	.	.	.	.	.
Cc1cccc(C(=O)N2c3ncnn3C3(CCCCC3)[C@@H]3CCCC[C@@H]32)c1	13µM	/	.	/	/	.
Nc1nc(SCC(=O)NCCCO)nc2sc3c(c12)CCC3	.	.	.	/	.	/
Cc1ccc(C(=O)Nc2ncc(Cc3ccccc3)s2)o1	?	.	?	13µM	.	.
Cc1cc(C)c(NC(=O)Cn2c(=O)n(Cc3ccc(C(=O)NCc4ccc5c(c4)OCO5)cc3)c(=O)c3ccccc32)c(C)c1	5µM	/	?	/	/	.
CCCCN(CCCNC(=O)c1cc(Nc2ccc(OC)cc2)nc2ccccc12)Cc1ccccc1	.	/	.	/	/	.
Cc1[nH]c2ccccc2c1C1(O)C(=O)N(Cc2ccccc2Cl)c2ccccc21 (configuration not stated)	?	/	.	/	/	?
O=C(Nc1ccc2c(c1)oc1ccccc12)N1CCOCC1	?	.	?	20µM	.	?
COc1ccc(OC)c(S(=O)(=O)Nc2ccc(O)c3ccccc23)c1	10µM	?	?	.	.	?
O=C(CC(=O)Nc1ccccn1)Nc1ccccn1	.	.	.	.	.	.
Cc1ccc(CNC(=O)CSc2nc(C)cc(C)c2C#N)cc1	.	.	.	.	.	.
COc1ccccc1OCCSc1nc(-c2ccc(C(C)(C)C)cc2)nc2cc(=O)[nH]n12	.	/	.	/	/	?
Cc1ccc(-c2nc(-c3ccccn3)no2)cc1Cl	2.5µM	.	2µM	0.4µM	.	?
CC(C)CNS(=O)(=O)c1ccc(C(=O)Nc2ccc3c(c2)OCCO3)cc1	.	.	.	.	.	?
CN1CCN(Cc2nc3c(c(=O)n(C)c(=O)n3C)n2Cc2ccccc2Cl)CC1	?	.	?	12.6µM	.	?
CCc1ccccc1N1CC(c2nc3ccccc3n2CCCOc2ccc(Cl)cc2)CC1=O (configuration not stated)	20µM	/	?	/	/	?
CCCCN1C(=O)c2[nH]nc(-c3ccccc3O)c2C1c1ccc(OCc2ccccc2)cc1 (configuration not stated)	13µM	/	.	/	/	?
CCCCC(=O)OC1=C(C(=O)c2ccccc2)N(CC)S(=O)(=O)c2ccccc21	.	/	.	/	/	?
O=C(Nc1nc2ccccc2[nH]1)c1ccccc1F	1.6µM	.	1.3µM	1µM	.	?
SMILES	p53ts 39C kill	Caspase-1 inhib	p53ts 32C kill	Luciferase inh	Casp7 inh	IkB sig inh
O=C(NCC(=O)N(Cc1cccs1)C(C(=O)NC1CCCC1)c1ccncc1)c1ccco1 (configuration not stated)	.	.	.	.	.	.
Cc1ccc(NS(=O)(=O)c2cc3[nH]c(=O)c(=O)[nH]c3cc2C)cc1Cl	/	/	.	/	/	/
O=C(Cn1cnc2onc(-c3ccc(F)cc3)c2c1=O)Nc1ccc(F)c(Cl)c1	13µM	/	.	/	/	?
COC(=O)c1cccc(NC(=O)c2nsc3ccccc23)c1	6.3µM	/	2.5µM	/	/	.
Cc1ccc(NC(=O)CSc2nnc(NC(=O)NC3CCCCC3)s2)cc1	?	/	.	/	/	.
c1ccc(-c2ccc(-c3ccccn3)nn2)nc1	10µM	.	13µM	13µM	.	?
CCc1ccccc1Nc1nn2c(=O)c3ccc(C(=O)Nc4ccc(OC)cc4)cc3nc2s1	.	/	?	/	/	.
COc1ccc(OC)c(NC(=O)CS(=O)(=O)Cc2nc(-c3ccc(C)cc3)oc2C)c1	.	/	.	/	/	?
Cn1ccc2cc(NC(=O)Nc3cccnc3)ccc21	16µM	.	?	16µM	.	.
COc1ccc(C(CC(=O)NC(C)(C)C)n2cccc2)cc1 (configuration not stated)	.	.	.	.	.	.
O=C(c1ccccc1)c1ccc(N2CCOCC2)c(F)c1	.	.	?	?	.	.
Cc1n[nH]c(=O)nc1NC1CCCCC1	.	.	.	.	.	.
Cc1ccc(C(=O)/C=C/Nc2ccccc2C(N)=O)o1	13µM	/	13µM	6.3µM	?	?
CCc1cccc(C)c1NC(=O)CN1C(=O)c2ccccc2Sc2ncccc21	.	/	.	/	/	.
Cc1ccccc1Nc1nn2c(=O)c3ccc(C(=O)NCc4cccs4)cc3nc2s1	.	/	.	/	/	?
Cc1cc2nn(-c3ccccc3)nc2cc1NC(=O)c1cccs1	?	.	?	16µM	.	.
CCc1cc(C(=O)OC)c(N2C(=O)C3C4C=CC(C4)C3C2=O)s1 (configuration not stated)	.	.	.	.	.	.
c1ccc(-c2ccccn2)nc1	.	.	.	.	.	.
Cc1ccc(-c2nc(-c3ccccn3)no2)cc1	0.4µM	.	0.5µM	/	.	/
COc1ccc(-c2cn3c(n2)sc2cc(C(=O)Nc4ccc(F)cc4Cl)ccc23)cc1	20µM	/	.	/	/	?
Cc1ccc(/C=C/C(=O)Nc2ccccc2C(N)=O)o1	5µM	/	7.9µM	/	/	?
CCc1ccc(NC(=O)Nc2ccccc2OCc2cc(=O)n3ccccc3n2)cc1	3.2µM	/	?	/	/	?
Cc1[nH]c2ccccc2c1C1(O)C(=O)N(Cc2ccccc2)c2ccc(Br)cc21 (configuration not stated)	13µM	/	.	/	/	?
Cc1cccc(C#Cc2ccccc2)n1	?	.	13µM	13µM	.	.
C(=C\c1ccccc1)/CN1CCN(c2ncnc3c2oc2ccccc23)CC1	13µM	.	10µM	13µM	.	?
SMILES	p53ts 39C kill	Caspase-1 inhib	p53ts 32C kill	Luciferase inh	Casp7 inh	IkB sig inh
Cc1ccccc1N=C1Nc2ccccc2CS1	?	.	?	25µM	.	.
Fc1cccc(CSc2nc3ccncc3[nH]2)c1	10µM	.	5µM	.	.	.
COc1ccc(O)c(C(=O)CC(=O)c2ccccc2)c1	12.6µM	.	10µM	20µM	.	.
CCOC(=O)CSc1nnc(-c2ccoc2C)n1-c1ccc(OCC)cc1	.	.	.	.	.	.
O=C(Nc1ccc2c(c1)OCO2)OCc1ccccc1	?	.	?	13µM	.	.
CC(=O)Nc1ccc(N/C=C/C(=O)c2ccc(C)o2)cc1	.	?	.	16µM	?	.
CCCCN1C(=O)c2[nH]nc(-c3ccccc3O)c2C1c1ccc(C(C)(C)C)cc1 (configuration not stated)	13µM	/	?	/	/	?
O=C(Nc1ccc2c(c1)OCO2)c1cnn2cccnc12	?	.	?	20µM	.	.
CCOc1ccc(-c2cc(C(=O)NCCc3ccc(Cl)cc3)c3ccccc3n2)cc1	?	/	.	/	/	.
